This passage reports z-score and composite z-score results from PubChem BioAssay.

The structures appear in SMILES notation. Activity calls are given as the source filed them. Unless noted, the rule behind the calls is not given here.

A short description of experiment [1]: HepG2 liver cancer cell viability effects, profiling panel, resazurin fluorescence, 24 h, PK04 Diversity Set (AID 1172). The note with it: higher = more signal.
A short description of experiment [2]: basal S. cerevisiae growth modulation, no modifier, primary screen, OD600, strain BY4716, 24 h, basal condition (AID 1173). The conditions noted are these: OD600, 24 h, higher = more signal, called active from +8 up or from −8 down.
A short description of experiment [3]: MM1S myeloma cell viability, profiling panel, resazurin fluorescence, basal, 24 h, PK04 Diversity Set (AID 1174).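 Note: MM1S multiple myeloma cell line.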 The note with it: higher = more signal, called active from +8 up or from −8 down. In general terms: Resazurin is reduced to fluorescent resorufin, in cell work by metabolically active cells.
For experiment [4], the target named is Dihydroorotate dehydrogenase (quinone), mitochondrial (Plasmodium falciparum (isolate 3D7)) (UniProt Q08210). Kind of experiment: PfDHODH enzyme inhibitors, primary screen, biochemical, C-terminal His tag, absorbance 600 nm (AID 1175).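 Note: recombinant parasite enzyme with a five histidine tag at its C terminus.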 The conditions noted are these: DCIP absorbance 600 nm, higher = more signal, called active from +8 up or from −8 down.
Chain of Dihydroorotate dehydrogenase (quinone), mitochondrial (Plasmodium falciparum (isolate 3D7)) (Q08210 whole entry, looked up): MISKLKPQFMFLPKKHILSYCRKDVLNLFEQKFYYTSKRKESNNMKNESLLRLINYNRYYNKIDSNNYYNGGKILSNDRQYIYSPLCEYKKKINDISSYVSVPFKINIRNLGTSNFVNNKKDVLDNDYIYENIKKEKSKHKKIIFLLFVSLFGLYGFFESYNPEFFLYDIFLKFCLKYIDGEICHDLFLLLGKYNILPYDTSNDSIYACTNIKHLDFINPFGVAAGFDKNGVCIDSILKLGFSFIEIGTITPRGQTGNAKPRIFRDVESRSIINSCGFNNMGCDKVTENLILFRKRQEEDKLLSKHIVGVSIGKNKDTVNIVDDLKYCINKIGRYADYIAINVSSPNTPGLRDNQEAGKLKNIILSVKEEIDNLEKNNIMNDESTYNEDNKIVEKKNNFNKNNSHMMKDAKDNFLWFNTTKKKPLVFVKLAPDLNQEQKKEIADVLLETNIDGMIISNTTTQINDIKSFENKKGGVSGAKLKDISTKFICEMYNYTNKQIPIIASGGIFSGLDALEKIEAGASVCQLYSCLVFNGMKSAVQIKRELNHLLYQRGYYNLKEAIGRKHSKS
The nature of experiment [5]: P. aeruginosa biofilm formation inhibitors, primary screen, strain PAO1, LB-PBS medium, absorbance 600 nm (AID 1176). The conditions noted are these: P. aeruginosa PAO1 growth/biofilm, A600, 12 h; higher = more signal.
Experiment [6] in a line: S. cerevisiae RM11-1a growth modifiers, primary screen, strain RM11-1a, OD600, basal, 24 h (AID 1177).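 Note: cultures grown under basal conditions with no added stressor.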 The conditions noted are these: OD600, 24 h, higher = more signal, called active from +8 up or from −8 down.
Experiment [7] in a line: E. coli acrAB mutant growth effects, primary screen, E. coli filamentation inducers, strain DRC39, OD650, 24 h (AID 1178).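 Note: growth measured as culture turbidity by optical density at 650 nm.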 The conditions noted are these: higher = more signal, called active from +8 up or from −8 down.
Experiment [8] can be described thus: E. coli acrAB mutant growth effects, primary screen, E. coli filamentation inducers, strain DRC39, OD650, 48 h (AID 1179).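 Note: screen aims at cell division blockers that make cells filament.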 The conditions noted are these: E. coli DRC39 delta-acrAB growth, higher = more signal, called active from +8 up or from −8 down.
The nature of experiment [9]: RPMI8226 myeloma cell viability, profiling panel, resazurin fluorescence, basal, 24 h, PK04 Diversity Set (AID 1180).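 Note: RPMI8826 multiple myeloma cell line at 5000 cells per well.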 The note with it: higher = more signal.
The target in experiment [10] is E3 ubiquitin-protein ligase XIAP (Homo sapiens) (UniProt P98170). Kind of experiment: XIAP binders, primary screen, biophysical, small-molecule microarray, fluorescence 635 nm (AID 1181).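 Note: score merges 667 nm emission and signal to noise over triplicate slides.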 The conditions noted are these: small-molecule microarray binding, higher = more signal.
Chain of E3 ubiquitin-protein ligase XIAP (Homo sapiens) (P98170 whole entry, looked up): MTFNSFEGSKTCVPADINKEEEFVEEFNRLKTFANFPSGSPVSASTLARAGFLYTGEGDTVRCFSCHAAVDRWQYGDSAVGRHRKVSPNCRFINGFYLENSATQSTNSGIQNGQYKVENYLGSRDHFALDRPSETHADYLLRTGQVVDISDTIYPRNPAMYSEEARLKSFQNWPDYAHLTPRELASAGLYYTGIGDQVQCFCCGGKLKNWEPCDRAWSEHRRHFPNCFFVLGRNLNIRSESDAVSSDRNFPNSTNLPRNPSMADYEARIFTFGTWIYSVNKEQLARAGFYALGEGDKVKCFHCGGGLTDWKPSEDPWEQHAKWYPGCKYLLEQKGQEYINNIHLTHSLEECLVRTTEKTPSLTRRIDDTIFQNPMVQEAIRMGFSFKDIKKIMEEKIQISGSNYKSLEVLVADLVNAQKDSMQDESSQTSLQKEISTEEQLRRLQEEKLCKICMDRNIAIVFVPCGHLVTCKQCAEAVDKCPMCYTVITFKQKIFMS
Experiment [11] deals with XIP peptide (Xip251-270) binding. The experiment is described as follows: small-molecule binders of XIP peptide, primary screen, biochemical, small-molecule microarray, fluorescence 635/667 nm, 0.1 µg/mL protein (AID 1182). The note with it: fluorescent protein binding, 635 nm, higher = more signal, called active from +8 up or from −8 down.
The next experiment relates to XIP peptide (Xip251-270). The experiment is described as follows: small-molecule binders of XIP peptide, primary screen, biochemical, small-molecule microarray, fluorescence 635/667 nm, 0.5 µg/mL protein (AID 1183). The conditions noted are these: small-molecule microarray binding, fluorescence 635 nm; higher = more signal.
A short description of experiment [12]: Plasmodium falciparum growth inhibition, primary screen, strain 3D7, DAPI fluorescence, 100 nL (AID 1184).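 Note: parasites grown inside human red blood cells in medium with human serum.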 The note with it: P. falciparum 3D7 growth, 3 d, higher = more signal.
The target of experiment [13] is Homeobox protein Hox-A13 (Mus musculus) (UniProt Q62424). Kind of experiment: inhibitors of HoxA13-DNA binding, primary screen, biochemical, fluorescence polarization, labeled oligonucleotide (AID 1185). The conditions noted are these: 15 min, higher = more signal, called active from +8 up or from −8 down. A general note: In fluorescence polarisation assays a small probe gives low polarisation when free and higher when bound to something large.
Chain of Homeobox protein Hox-A13 (Mus musculus) (Q62424 whole entry, looked up): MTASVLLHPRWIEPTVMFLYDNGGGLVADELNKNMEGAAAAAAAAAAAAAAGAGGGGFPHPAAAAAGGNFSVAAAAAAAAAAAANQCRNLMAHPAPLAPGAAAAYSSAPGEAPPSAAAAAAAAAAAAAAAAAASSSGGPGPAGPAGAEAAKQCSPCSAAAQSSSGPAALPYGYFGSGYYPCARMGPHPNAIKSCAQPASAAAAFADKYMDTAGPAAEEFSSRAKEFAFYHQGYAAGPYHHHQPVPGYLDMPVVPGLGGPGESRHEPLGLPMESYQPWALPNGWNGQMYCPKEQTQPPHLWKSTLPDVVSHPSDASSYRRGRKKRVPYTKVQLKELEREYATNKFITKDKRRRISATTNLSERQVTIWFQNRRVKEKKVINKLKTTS

Experiment [14] is described as follows: inhibitors of hydroxyurea-induced Chk1 phosphorylation, primary screen, imaging, HeLa, phospho-Chk1 antibody, percent positive cells (AID 1186). The conditions noted are these: hydroxyurea-induced phospho-Chk1 immunofluorescence imaging, higher = more signal.
Experiment [15] in a line: inhibitors of hydroxyurea-induced Chk1 phosphorylation, primary screen, imaging, HeLa, phospho-Chk1 nuclear intensity (AID 1187). The note with it: hydroxyurea-induced phospho-Chk1 immunofluorescence imaging, higher = more signal.

Take `Cc1ccc(C(C)CC(O)C2C=CC3C(=O)N(C)C(=O)C3N2Nc2ccccc2)o1` (stereo not drawn): the z-score in experiment [1] was -0.243; in [2], 0.372 (inactive); in experiment [3], -0.855 (inactive); in experiment [5], 0.695 (inactive); in [6], 0.051 (inactive); in experiment [7], -1 (inactive). The z-score in [8] was -0.466 (inactive); in experiment [9], -0.874; in [12], 0.385; in experiment [13], -4.68 (inactive); in experiment [14], 0.163 (inactive); in experiment [15], -0.0486 (inactive). The composite z-score was 0.164 (inactive) in experiment [4], 0.198 in experiment [10], 0.476 (inactive) in experiment [11] and 0.383 in the experiment on XIP peptide (Xip251-270).
For the compound `O=C1C2C=CC(C(O)c3c(F)cccc3Cl)N(Nc3ccc([N+](=O)[O-])cc3)C2C(=O)N1c1ccccc1` (stereo not drawn), the z-score in experiment [1] was -0.0492; in experiment [2] it was 0.615 (inactive); in experiment [3] it was -0.396 (inactive); in [5] it was 0.685 (inactive); in [6] it was 0.378 (inactive); in [7] it was -0.333 (inactive). Besides, the z-score is -0.194 (inactive) in experiment [8]; 0.278 in [9]; -0.545 in [12]; -3.05 (inactive) in [13]; 0.982 (inactive) in experiment [14]; 1.09 (inactive) in [15]. For the same compound, the composite z-score is 0.406 (inactive) in experiment [4], -0.357 in experiment [10], 1.03 (inactive) in experiment [11] and 0.878 in the experiment with XIP peptide (Xip251-270).
As to `CCCCC(O)C1C=CC2C(=O)N(c3ccccc3)C(=O)C2N1Nc1ccc([N+](=O)[O-])cc1` (stereo not drawn), the z-score in [1] was 0.172; in [2], -0.485 (inactive); in [3], 0.519 (inactive); in experiment [5], 1.03 (inactive); in [6], -0.385 (inactive); in [7] it was 0.356 (inactive). The z-score in [8] was 0.282 (inactive); in experiment [9] it was -0.354; in [12], -0.496; in [13], -4.62 (inactive); in experiment [14], 0.391 (inactive); in experiment [15] it was 0.501 (inactive). Besides, the composite z-score in experiment [4] was 0.0188 (inactive); in [10], -0.156; in experiment [11] it was 0.0204 (inactive); in the experiment on XIP peptide (Xip251-270) it was 0.598.
Regarding `C=CCC(OC(C)=O)[C@@H]1[C@@H](N(Cc2cccc3ccccc23)C(=O)Cc2ccc(OC)cc2)c2cc(OCCCO)ccc2N1C(=O)Cc1ccc2ccccc2c1` (stereo partly drawn), the z-score in [1] is 0.687; in [2], 0.428 (inactive); in [3] it was 0.504 (inactive); in [5], -0.853 (inactive); in [6], -0.372 (inactive); in experiment [7], 0.685 (inactive). In addition, the z-score in [8] is 0.248 (inactive); in experiment [9], 0.4; in experiment [12] it was -1.91; in experiment [13], -2.41 (inactive); in experiment [14], 0.42 (inactive); in experiment [15] it was 0.512 (inactive). Also, the composite z-score in experiment [4] was -0.717 (inactive); in experiment [10] it was 0.141; in [11], -0.559 (inactive); in the experiment on XIP peptide (Xip251-270) it was 0.296.
As for `COC(=O)[C@@]1(Cc2ccccc2)[C@H]2c3cc(C(=O)N(C)C)n(Cc4ccc(C(F)(F)F)nc4)c3C[C@H]2CN1C(=O)c1ccccc1`, the z-score is -0.634 in experiment [1]; 2.47 (inactive) in experiment [2]; -1.11 (inactive) in experiment [3]; 0.563 (inactive) in [5]; 1.02 (inactive) in [6]; -0.46 (inactive) in experiment [7]. In addition, the z-score in experiment [8] is 0.03 (inactive); in experiment [9] it was -0.693; in experiment [12], -1.24; in [13], -3.46 (inactive); in experiment [14], 0.296 (inactive); in experiment [15] it was 0.0603 (inactive). For the same compound, the composite z-score in experiment [4] was -0.125 (inactive); in experiment [10] it was -0.242; in [11], 0.119 (inactive); with XIP peptide (Xip251-270) it was 0.337.
As for `CCOC(=O)C[C@H]1[C@H](OC(=O)c2ccccc2-c2ccccc2)[C@@H](NC(=O)C2CCCCC2)c2cc(OCCCO)ccc2N1C(=O)c1ccc2ccccc2n1`, the z-score in experiment [1] is -0.872; in [2], 0.818 (inactive); in experiment [3] it was -0.0667 (inactive); in [5] it was -0.177 (inactive); in experiment [6], 0.743 (inactive); in experiment [7], -0.53 (inactive). Also, the z-score in experiment [8] is -0.12 (inactive); in experiment [9] it was 0.131; in [12], 0.433; in experiment [13], -3.33 (inactive); in experiment [14] it was 0.0664 (inactive); in experiment [15], -0.108 (inactive). The composite z-score is 0.338 (inactive) in experiment [4], -0.0351 in experiment [10], 0.181 (inactive) in [11] and 0.727 in the experiment on XIP peptide (Xip251-270).
In the case of `CO[C@H]1O[C@H](CO)[C@@H](OC(=O)Nc2ccccc2-c2ccccc2)[C@H](OC(=O)Nc2ccccc2)[C@H]1OC(=O)Nc1ccccc1`, the z-score in experiment [1] was -1.68; in [2], 0.788 (inactive); in [3], -3.07 (inactive); in experiment [5], 2.11 (inactive); in experiment [6], 2.81 (inactive); in experiment [7] it was 1.15 (inactive). Further, the z-score is 0.172 (inactive) in [8]; -2.06 in experiment [9]; -2.14 in [12]; -3.21 (inactive) in experiment [13]; -0.392 (inactive) in experiment [14]; -0.15 (inactive) in experiment [15]. Also, the composite z-score is -0.0626 (inactive) in [4], 0.0479 in experiment [10], -0.249 (inactive) in [11] and 0.915 with XIP peptide (Xip251-270).
Regarding `CC(C)C[C@@H]1NC(=O)[C@@]23C(=O)N[C@@H](Cc4ccccc4)C2[C@H](C)[C@@]2(C)O[C@H]2C3/C=C/C/C=C\CNC(=O)CNC1=O` (stereo partly drawn), the z-score in experiment [1] was -0.62; in experiment [2], -1.68 (inactive); in [3] it was 0.308 (inactive); in experiment [5], 0.437 (inactive); in [6], -0.773 (inactive); in [7], -0.229 (inactive). In addition, the z-score is -0.911 (inactive) in experiment [8]; -0.139 in experiment [9]; -0.59 in experiment [12]; -5.87 (inactive) in experiment [13]; 0.312 (inactive) in experiment [14]; -0.0422 (inactive) in [15]. Also, the composite z-score is -0.658 (inactive) in [4], -0.105 in [10], 0.533 (inactive) in experiment [11] and 0.58 in the experiment with XIP peptide (Xip251-270).
